From PubChem BioAssay (NCATS)
Inconclusive results are not listed. The source made the active and inactive calls. Calls follow the shape of the dose curve; as a rule, active = well fitted curve in the direction sought with a large enough effect; inconclusive = small, poorly fitted or top-dose-only effect, or another doubt; inactive = no such curve, though single readings can be large; an effect the other way counts as inactive or inconclusive.

Experiments:
HACAT = test: qHTS assay to identify novel small-molecules to repurpose for Merkel cell carcinoma treatment (AID 1296009); conditions: MCC and control cell lines, CellTiter-Glo viability, 72 h; at 44.8 µM (top of the series) unless noted; also: nearly all actives have a fitted effect of over 60% in size
Summary of the method: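 72 hr, 37 degree celsius; NPC 8-pt / MIPE 11-pt dose response; compound pinned in DMSO; CellTiter-Glo, 10 min RT, luminescence; normalized to no-cell and DMSO controls.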

C33A = test: Primary qHTS to identify gynecologic anti-cancer compounds using libraries of approved drugs and bioactive compounds (AID 1345084); conditions: Gynecologic cancer cell panel viability, ATPlite luminescence, 48 h; series mostly up to 57.5 µM; also: nearly all actives have a fitted effect of over 55% in size
Summary of the method: (§1)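 In this quantitative HTS, cell killing is estimated from loss of ATP-dependent luciferase light. Cells see five compound concentrations over a 48 h exposure.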

CAOV3 = test: as above; conditions: Gynecologic cancer cell panel viability, ATPlite luminescence, 48 h; series mostly up to 57.5 µM
Summary of the method: as §1

CASKI = test: as above; conditions: Gynecologic cancer cell panel viability, ATPlite luminescence, 48 h; series mostly up to 57.5 µM
Summary of the method: as §1

Es-2 = test: as above; conditions: Gynecologic cancer cell panel viability, ATPlite luminescence, 48 h; series mostly up to 57.5 µM
Summary of the method: as §1

HeLa = test: as above; conditions: Gynecologic cancer cell panel viability, ATPlite luminescence, 48 h; series mostly up to 57.5 µM
Summary of the method: as §1

Hek293T = test: as above; conditions: Gynecologic cancer cell panel viability, ATPlite luminescence, 48 h, control line for the selectivity index; series mostly up to 57.5 µM
Summary of the method: as §1

JEG-3 = test: as above; conditions: Gynecologic cancer cell panel viability, ATPlite luminescence, 48 h; series mostly up to 57.5 µM
Summary of the method: as §1

OV90 = test: as above; conditions: Gynecologic cancer cell panel viability, ATPlite luminescence, 48 h; series mostly up to 57.5 µM
Summary of the method: as §1

PA-1 = test: as above; conditions: Gynecologic cancer cell panel viability, ATPlite luminescence, 48 h; series mostly up to 57.5 µM
Summary of the method: as §1

SKOV3 = test: as above; conditions: Gynecologic cancer cell panel viability, ATPlite luminescence, 48 h; series mostly up to 57.5 µM
Summary of the method: as §1

Tov-21-G = test: as above; conditions: Gynecologic cancer cell panel viability, ATPlite luminescence, 48 h; series mostly up to 57.5 µM
Summary of the method: as §1

Tov112D = test: as above; conditions: Gynecologic cancer cell panel viability, ATPlite luminescence, 48 h; series mostly up to 57.5 µM
Summary of the method: as §1

Measured: Potency

COC(=O)[C@H](c1ccccc1Cl)N1CCC2SC(=O)C=C2C1 (stereo partly drawn)
inactive: HACAT | C33A | CAOV3 | CASKI | Es-2 | HeLa | Hek293T | JEG-3 | OV90 | PA-1 | SKOV3 | Tov-21-G | Tov112D

C[C@@H]1O[C@@H](O[C@H]2[C@@H]3C=CO[C@@H](O[C@@H]4O[C@H](CO)[C@@H](O)[C@H](O)[C@H]4O)[C@@H]3[C@@]3(CO)O[C@@H]23)[C@H](O)[C@H](OC(=O)/C=C/c2ccc(O)cc2)[C@H]1OC(=O)/C=C/c1ccc(O)cc1
inactive: HACAT inactive [at 17.4 µM] | C33A | CAOV3 | CASKI | Es-2 | HeLa | Hek293T | JEG-3 | OV90 | PA-1 | SKOV3 | Tov-21-G | Tov112D

CC1=C(C)C(=O)OC(C(C)C2C(O)CC3C4C5OC5C5(O)CC(OC6OC(CO)C(OC7OC(C)C(O)C(O)C7O)C(O)C6O)CC(O)C5(C)C4CCC32C)C1 (stereo not drawn)
inactive: HACAT inactive [at 17.4 µM] | C33A | CAOV3 | CASKI | Es-2 | HeLa | Hek293T | JEG-3 | OV90 | PA-1 | SKOV3 | Tov-21-G | Tov112D

COC(=O)C1=COC(OC2OC(CO)C(O)C(O)C2O)C2C(COC(=O)/C=C/c3ccc(O)cc3)C(O)C(O)C12 (stereo not drawn)
inactive: HACAT inactive [at 17.4 µM] | C33A | CAOV3 | CASKI | Es-2 | HeLa | Hek293T | JEG-3 | OV90 | PA-1 | SKOV3 | Tov-21-G | Tov112D

CC1(C)CC=C(c2cnc3ccccc3c2)c2cc(C(=O)Nc3ccc(C(=O)O)cc3)ccc21
inactive: HACAT | C33A | CAOV3 | CASKI | Es-2 | HeLa | Hek293T | JEG-3 | OV90 | PA-1 | SKOV3 | Tov-21-G | Tov112D

CCCO[C@@H]1O[C@H](CO)[C@@H](O)[C@H](O)[C@H]1O[C@@H]1OC[C@@H](O)[C@H](O)[C@H]1O
inactive: HACAT | C33A | CAOV3 | CASKI | Es-2 | HeLa | Hek293T | JEG-3 | OV90 | PA-1 | SKOV3 | Tov-21-G | Tov112D

O=C(N[C@@H]1CC[C@@H](c2cccc(F)c2F)CN(CC(F)(F)F)C1=O)N1CCC(n2c(=O)[nH]c3ncccc32)CC1
inactive: HACAT | C33A | CAOV3 | CASKI | Es-2 | HeLa | Hek293T | JEG-3 | OV90 | PA-1 | SKOV3 | Tov-21-G | Tov112D

COC(=O)[C@H](Cc1cccc(C(=N)N)c1)[C@@H](C)NC(=O)c1ccc(-c2cc[n+]([O-])cc2)cc1
inactive: HACAT | C33A | CAOV3 | CASKI | Es-2 | HeLa | Hek293T | JEG-3 | OV90 | PA-1 | SKOV3 | Tov-21-G | Tov112D

C=C(CCO)C(=O)OCC1OCC(OC(=O)C(=C)CCO[C@@H]2O[C@H](CO)[C@@H](O)[C@H](O)[C@H]2O)C(O)C1O (stereo partly drawn)
inactive: HACAT inactive [at 17.4 µM] | C33A | CAOV3 | CASKI | Es-2 | HeLa | Hek293T | JEG-3 | OV90 | PA-1 | SKOV3 | Tov-21-G | Tov112D

COc1cc(O)cc(C)c1C(=O)OC1C(CO)OC(n2ccc(=O)[nH]c2=O)C1OC(C)=O (stereo not drawn)
inactive: HACAT inactive [at 17.4 µM] | C33A | CAOV3 | CASKI | Es-2 | HeLa | Hek293T | JEG-3 | OV90 | PA-1 | SKOV3 | Tov-21-G | Tov112D

C[C@]12CC[C@@H]3c4ccc(O)cc4CC[C@H]3[C@@H]1C[C@@H](O[C@@H]1O[C@H](C(=O)O)[C@@H](O)[C@H](O)[C@H]1O)[C@@H]2O
inactive: HACAT | C33A | CAOV3 | CASKI | Es-2 | HeLa | Hek293T | JEG-3 | OV90 | PA-1 | SKOV3 | Tov-21-G | Tov112D
